Data as given in PMC4336329 (PLoS ONE, 2015).
In all, about 310,000 compounds went through this assay and about 14,000 (4.5%) showed an effect of 50% or more. The effect is printed as a negative number. The entries come from a sample that favours strong results as a whole.

What follows are molecules tested against human ether-à-go-go-related gene (hERG) potassium channel (human, UniProt Q12809) (assay: primary screen, population patch clamp on CHO cells stably expressing hERG; higher = less effect of the substance).
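Note: peak tail current of the secondary pulse compared with the same well before compound.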

Chain of human ether-à-go-go-related gene (hERG) potassium channel (Q12809 whole entry, looked up): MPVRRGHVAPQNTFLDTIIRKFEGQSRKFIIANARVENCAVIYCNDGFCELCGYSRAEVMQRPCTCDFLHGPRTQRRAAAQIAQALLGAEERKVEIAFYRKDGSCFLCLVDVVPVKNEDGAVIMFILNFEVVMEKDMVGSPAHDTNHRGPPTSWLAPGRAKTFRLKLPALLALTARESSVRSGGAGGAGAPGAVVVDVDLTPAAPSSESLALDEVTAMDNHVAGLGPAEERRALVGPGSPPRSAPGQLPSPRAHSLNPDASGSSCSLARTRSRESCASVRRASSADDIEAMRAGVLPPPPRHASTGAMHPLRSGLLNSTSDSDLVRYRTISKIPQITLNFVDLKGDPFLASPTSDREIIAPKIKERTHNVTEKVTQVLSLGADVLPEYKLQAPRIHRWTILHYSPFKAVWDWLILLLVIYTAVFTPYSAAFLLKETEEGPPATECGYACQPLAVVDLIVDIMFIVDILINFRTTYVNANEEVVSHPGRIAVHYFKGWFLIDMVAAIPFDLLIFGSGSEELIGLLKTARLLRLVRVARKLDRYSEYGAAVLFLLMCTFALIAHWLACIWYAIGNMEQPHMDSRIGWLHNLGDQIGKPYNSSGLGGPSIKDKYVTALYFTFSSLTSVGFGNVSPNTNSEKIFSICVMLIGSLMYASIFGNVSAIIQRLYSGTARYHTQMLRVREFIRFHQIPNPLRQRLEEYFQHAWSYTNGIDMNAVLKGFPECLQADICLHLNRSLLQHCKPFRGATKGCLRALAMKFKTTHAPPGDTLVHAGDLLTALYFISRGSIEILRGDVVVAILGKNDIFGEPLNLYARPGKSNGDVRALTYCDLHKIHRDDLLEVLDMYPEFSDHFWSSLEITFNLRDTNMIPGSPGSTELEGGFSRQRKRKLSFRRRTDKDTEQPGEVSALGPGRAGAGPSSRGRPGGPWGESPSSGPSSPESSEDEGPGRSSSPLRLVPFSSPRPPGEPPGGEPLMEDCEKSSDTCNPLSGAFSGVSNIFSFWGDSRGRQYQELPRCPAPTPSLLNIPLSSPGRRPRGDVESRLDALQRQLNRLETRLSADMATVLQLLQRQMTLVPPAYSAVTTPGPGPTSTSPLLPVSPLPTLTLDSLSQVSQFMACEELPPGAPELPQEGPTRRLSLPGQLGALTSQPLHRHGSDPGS

SMILES	hERG current change (%, negative = inhibition) at 10uM [%]
COc1ccc(C(=O)CCN2CCCC(C)C2)cc1.Cl (stereo not drawn)	-26.2
COc1cc(C(=O)NCC2CCCCC2)cc(OC)c1OC	-67.3
CCOCCCNC(=O)CCNS(=O)(=O)c1ccc(C)cc1	3.47
CC(=O)c1cc(F)c(N2CCN(C(=O)c3ccco3)CC2)cc1C	-18.5
O=[N+]([O-])c1ccc2c(c1)ncn2-c1ccccc1	-21.6
CS(=O)(=O)c1nc(S(=O)(=O)c2ccc(Cl)cc2)c(N2CCC(O)CC2)s1	-13.9
Cc1ccc2nc3c(cc(C(=O)NCC4CCCO4)c(=N)n3CCCOC(C)C)c(=O)n2c1 (stereo not drawn)	-71.8
Cc1cccc2c1-c1sc(C(=O)Nc3ccccc3N3CCN(C)CC3)cc1CO2	-13.4
O=C(c1ccc(Cl)c([N+](=O)[O-])c1)N1CCN(S(=O)(=O)c2ccc(Cl)cc2)CC1	-11.3
S=c1[nH]nc(COc2ccc(Cl)cc2Cl)n1-c1ccccc1	19.1
O=C(CN1C(=O)c2cccc3cccc1c23)NCc1ccc2c(c1)OCO2	-13.2
CN(C)CCCNc1ncnc2oc(-c3ccccc3)c(-c3ccccc3)c12	-69.5
Cc1ccc2nc(Cl)c(/C=N/NC(=O)[C@H]3C[C@@H]3c3ccccc3)cc2c1	19.5
Cc1cccc(OCC(O)CN2CCOCC2)c1.Cl (stereo not drawn)	10.9
COc1ccc(N(C(=O)c2ccncc2)S(=O)(=O)c2ccc(Cl)cc2)cc1	-26.4
Cc1ccc(N2CC(C(=O)Nc3ccc(S(=O)(=O)N4CCCC4)cc3)CC2=O)cc1C (stereo not drawn)	6.52
COCC(C)OC(=O)c1c(N)n(Cc2ccco2)c2nc3ccccc3nc12 (stereo not drawn)	-55.7
O=c1[nH]c(=S)n(C2CC2)c(O)c1C=NCC1CCCO1 (stereo not drawn)	-6.97
O=C(N/C(=C/c1cccnc1)C(=O)N1CCOCC1)c1ccco1	6.59
O=C(Nc1ccnn1C1CCN(Cc2ccc3nonc3c2)CC1)c1cccc(F)c1	-37.4
COC(=O)c1cc(C(=O)N2CCN(c3cccc(Cl)c3)CC2)cc([N+](=O)[O-])c1	-59
CCC(=O)c1c[nH]c(C(=O)NCCCn2ccnc2)c1	9.18
CCc1ccccc1NC(=O)c1cc(=O)c2ccccc2o1	-1.16

SMILES	hERG current change (%, negative = inhibition) at 10uM [%]
Cc1cc(C(F)F)n2ncc(C(=O)N3CCC(C(N)=O)CC3)c2n1	16.1
O=C(O)CCC(=O)N1N=C(c2ccco2)CC1c1ccco1 (stereo not drawn)	-78.1
COc1cccc(CNC(=O)C2=C(C)C(=O)OC23CCC(C)CC3)c1 (stereo not drawn)	-5.65
Cc1ccn2cc(CCNS(=O)(=O)c3ccc([N+](=O)[O-])cc3)nc2c1	-69.7
Cc1ccc2c(c1)c(/C=C/c1cc[n+](C)cc1)c(C)n2C.[I-]	-10.9
Cn1nc(C(=O)N2CCN(c3ccc(F)cc3)CC2)c2c1-c1ccccc1S(=O)(=O)C2	-54.3
CCO[C@@H]1OC(C(=O)Nc2ccccc2)=C[C@H](c2coc3ccccc3c2=O)[C@H]1CCCO	-50.9
Fc1ccc(CNCc2cccc(Br)c2)cc1	13.9
Cc1ccc(S(=O)(=O)N2CCCN(C(=O)c3ccc(-n4cccn4)cc3)CC2)cc1	-74.2
COc1ccc(CCNC(=O)c2ccc(Cl)c(S(=O)(=O)N3CCCCCC3)c2)cc1	-34.2
Oc1ccccc1-c1nc(NCc2ccco2)c2ccccc2n1	1.8
O=C(C[n+]1ccccc1)c1ccc(Cl)cc1.[I-]	10
COc1ccc(S(=O)(=O)Nc2c(NC3CCCCC3)c3ccccc3oc2=O)cc1OC	-6.99
CCOC(=O)C1CCN(C(=S)NC2CCCC2)CC1	0.997
CC(C(=O)NC1C(=O)N2C(C(=O)O)=C(CSc3nnnn3C)CSC12)n1cc(Br)cn1 (stereo not drawn)	25.1
Cc1c(C(=O)N2CCN(c3ccccc3F)CC2)sc2ncn(CC(=O)N3CCOCC3)c(=O)c12	-3.64
Cc1ccc(-n2cc(CNCCc3cscn3)c(-c3ccc(F)cc3)n2)cc1	-59
CC1=CC(C)(C)N=C(Nc2nc(C)c3cc(C)cc(C)c3n2)N1	-63.5
Cc1cc(C(=O)N2CCCC(CCC(=O)N3CCN(c4ccccn4)CC3)C2)c(C)o1 (stereo not drawn)	-9.16
COc1cc(/C=C(\C#N)c2nc3c(s2)CC(C)CC3)ccc1O (stereo not drawn)	10.1
CC(C)(CN1CCC(Cc2ccccc2)CC1)NS(=O)(=O)c1ccccc1.O=C(O)C(=O)O	-60.8
C=CCn1c(SCC(=O)NCc2ccco2)nc2ccccc2c1=O	-50.3
CC(C(=O)NCc1ccc2c(c1)OCO2)N1c2cccc3cccc(c23)S1(=O)=O (stereo not drawn)	-22.7

SMILES	hERG current change (%, negative = inhibition) at 10uM [%]
COc1cccc(C(=O)C2CCCN(Cc3ccc(OC)c(Cn4cncn4)c3)C2)c1 (stereo not drawn)	-58.6
C=CCN(CC=C)c1nc2ccccc2nc1C(C#N)C(=O)OCCOC (stereo not drawn)	-29.8
Cc1ccc(CN2CCN(/N=C/c3ccc(C)s3)CC2)c(C)c1	-5.96
COc1cc(NC(=O)C2CCN(c3cnccn3)CC2)cc(OC)c1OC	19.5
Cc1ccc(OCC(O)CN2CCN(c3ccccc3)CC2)cc1 (stereo not drawn)	-38.6
COc1ccc(/C=C/CN2CCN(CC(C)C)C(CCO)C2)cc1 (stereo not drawn)	-52.2
Cc1cc(C(F)F)n2nc(C(=O)Nc3sc4c(c3C(N)=O)CCC4)nc2n1	-60.9
Cc1ccc(NC(=S)NC2CC3CCC(C2)N3Cc2ccco2)cc1C (stereo not drawn)	-36.1
Cc1ccc2c(c1)c1nnc(SCC(=O)N3CCCc4ccccc43)nc1n2CC(=O)O	20.2
O=C(N1CCOCCOc2ccccc2OCCOCC1)C(F)(F)F	6.2
O=C(O)CSc1ccnc2cc(Cl)ccc12	16.2
O=C(CSc1ncccc1-c1nc2ccccc2[nH]1)Nc1ccc2c(c1)OCCO2	-30.8
O=C(Nc1cc([N+](=O)[O-])ccc1F)C1CC1	-4.7
COc1ccc(-c2nc(-c3ccccc3)ncc2S(C)(=O)=O)cc1	13
CCCCCc1cc(=O)oc2c(C(CCN3CCN(c4ccccc4)CC3)c3ccc(N(C)C)cc3)c(OC)cc(OC)c12 (stereo not drawn)	5.51
C=CCN1C(=O)C(Cc2ccc(F)cc2)S/C1=N/N=C/c1cccs1 (stereo not drawn)	-9.46
Cn1c(SCc2nc3ccccc3c(=O)[nH]2)nc2ccccc21	0.933
O=C(CSc1ccc(Cl)cc1)Nc1ccc(N2CCN(c3ccccc3)CC2)c(F)c1	24.9
Cc1ccc(NC(=O)C2=COCCO2)cc1S(=O)(=O)N1CCOCC1	-0.0399
COc1ccc(C(=O)C2CCCN(Cc3cn[nH]c3-c3ccc(F)cc3)C2)cc1OC (stereo not drawn)	-66.5
O=c1c2ccccc2ncn1-c1ccc([N+](=O)[O-])cc1[N+](=O)[O-]	10.7
CCOC(=O)C1CSC(CC(=O)Nc2ccc(Cl)cc2)C(=O)N1 (stereo not drawn)	-14.9
Cn1c(CCNC(=O)c2ccco2)nc2cc(NS(=O)(=O)c3ccccc3)ccc21	-6.01

SMILES	hERG current change (%, negative = inhibition) at 10uM [%]
CNC(=O)CSc1nnc(-c2ccco2)n1-c1cccc(OC)c1	-0.723
O=C(Nc1ccc(F)cc1F)N1CCCN(CCOc2ccccc2)CC1	-45.2
Cc1cc(S(=O)(=O)N2CCOCC2)ccc1OCC(=O)NCC1CCCO1 (stereo not drawn)	-0.633
Cc1ccc(-c2nnc(SCC(=O)N3CCCC3)o2)cc1C	-0.309
Cc1ccccc1C(=O)N1CCC(C(=O)Nc2ccc3c(c2)OCO3)CC1	3.97
CCn1c(SCc2nnc(-c3ccccc3)o2)nnc1-c1ccc(S(=O)(=O)N2CCCC2)cc1	-34.6
O=C(NCc1ccc(F)cc1)c1cc2ccccc2o1	-13.4
COc1cc(C#N)ccc1OCC(=O)Nc1ccc(C)c(S(=O)(=O)N2CCOCC2)c1	-36.1
Cc1ccc(OC(C)c2nnc(N)s2)cc1Cl (stereo not drawn)	-2.12
Cc1cn(S(=O)(=O)c2cc(Br)ccc2Br)cn1	1.08
COc1ccc(-n2c(C)cc(/C=C3/SC(=S)N(C)C3=O)c2C)cc1	20.7
CCN1CCCC1CN(Cc1cc2ccc(C)cc2[nH]c1=O)C(=S)Nc1ccc(OC)cc1OC (stereo not drawn)	-74.5
CCCCNS(=O)(=O)c1ccc2nc(-c3cccnc3)cc(C(=O)NC(C)C)c2c1	16.7
Cc1cccc(OCC(=O)NNC(=O)C2CCN(c3ncnc4sc(C)c(C)c34)CC2)c1	-48.2
Cc1ccc(NS(=O)(=O)c2ccc(C(=O)N3CCCCCC3)cc2)cc1	-8.38
Cc1ccccc1NC(=O)Cn1nc(C(F)(F)F)cc1C1CC1	8.48
CN(CCc1ccccc1)c1ccc([N+](=O)[O-])cn1	2.08
Cc1ccc(OCCOC(=O)c2c(-c3ccccc3)noc2C)cc1	7.59
Nc1c(C(=O)NC2CCCC2)c2nc3ccccc3nc2n1N	25.1
C/C(=N\Nc1ncnc2sc(C)c(C)c12)c1ccccn1	-35.5
COc1ccc(F)cc1S(=O)(=O)Nc1ccc2c(c1)OCO2	6.15
